Unmarked numbers belong to inactive results. Results filed as inconclusive are left out. Active and inactive are the calls of the source. Unless noted, calls follow the shape of the dose curve; as a rule, active = well fitted curve in either direction with a large enough effect (not every such curve was filed as active); inconclusive = small, poorly fitted or top-dose-only effect, or another doubt; inactive = flat fitted curve, though single readings scatter. Residues, ends and D or L forms follow the SMILES beside them.
Tests used:
[1] = target: Lysosomal acid glucosylceramidase (Homo sapiens) (UniProt P04062); experiment: Glucocerebrosidase-p2 (AID 348; in the data active = potency below about 10 µM; also: potency is read from the fitted curve at half-maximal effect); details: purified GBA, blue fluorogenic substrate, 40 min
Summary of the method: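 Normal human glucocerebrosidase (0.2 nM) with blue fluorogenic substrate (80 uM final) in citrate/phosphate pH 5.9 with 10mM sodium taurocholate, 0.01% tween-20; 40 min RT, NaOH/glycine stop; fluorescence Ex 365/Em 440; AC50 from a titration from 0.6 nM upwards.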

[2] = AP1 Signaling Pathway (AID 357); details: ME-180 AP-1-bla reporter, EGF-induced, beta-lactamase ratio, 5 h; at 7.69 µM (top of the series) unless noted;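 also: ME-180 reporter cells stimulated with EGF at its EC50 level; % is scaled to controls: 0 for no effect and ±100 for the full control effect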
Summary of the method: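 Titration-series screen for positive or negative modulators of EC50 EGF-induced signaling in ME-180 cells carrying an AP-1-driven beta-lactamase reporter. After 5 hours at 37 degrees Celsius, CCF4 460nm/530nm emission ratio gave %Activity; AC50 values derived.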

[3] = target: Cytochrome P450 1A2 (Homo sapiens) (UniProt P05177); experiment: p450-cyp1a2 (AID 410; calls by dose curve; also: potency is read from the fitted curve at half-maximal effect;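 as to activity change, negative = inhibition: -100% = full effect of reference inhibitor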); details: recombinant CYP1A2, luciferin-ME demethylation, luminescence; series mostly up to 11.4 µM
Summary of the method: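 Luminescent demethylation readout: Luciferin-ME (100uM, equal to Km) turned over by 20nM CYP1A2 for 60 min at room temperature after NADPH regeneration addition, following 10 min compound preincubation. Normalization used 57 uM furafylline as full inhibition.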

[4] = NFAT Signaling Pathway (AID 444); details: Jurkat NFAT-bla M1, carbachol, beta-lactamase ratio, 5 h; at 7.69 µM (top of the series) unless noted;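 also: carbachol stimulus at about its EC50 of 1 µM final; % is scaled to controls: 0 for no effect and ±100 for the full control effect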
Summary of the method: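 Jurkat cells with NFAT-driven β-lactamase reporter and co-expressed M1 receptor, stimulated with carbachol (final 1 uM, ~EC50), compound titration, 5 h at 37 °C. CCF4 loaded 1 h at RT; 460/530 nm ratio gave %activity and AC50.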

[5] = Stat Signaling Pathway (AID 446); details: ME-180 (cervical carcinoma) SIE beta-lactamase reporter, IL-6 stimulated, 5 h; at 7.69 µM (top of the series) unless noted;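 also: ME-180 cervical cancer cells given 40 pM IL-6 alongside compound; SIE-controlled beta-lactamase reporter measured as 460/530 nm FRET emission ratio; % is scaled to controls: 0 for no effect and ±100 for the full control effect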
Summary of the method: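 FRET read-out (405 nm excitation, 460/530 nm emission) of a beta-lactamase reporter under a STAT-inducible element in ME-180 cervical carcinoma cells. Cells with compound receive 40 pM IL-6 for 5 h. Values are normalised to AC90 stimulation and AC90 JAK-inhibitor controls.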

[6] = target: Glucocorticoid receptor (Homo sapiens) (UniProt P04150); experiment: GR-GFP Redistribution (AID 450;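 active = compounds whose dose series gives a full or clear partial fitted curve of increased nuclear translocation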; also: potency is read from the fitted curve at half-maximal effect); details: U2OS GR-GFP nuclear translocation, laser cytometry, 2 h
[7] = target: Glucocorticoid receptor (Homo sapiens) (UniProt P04150); experiment: GR-EFC Redistribution (AID 451; calls by dose curve; also: potency is read from the fitted curve at half-maximal effect); details: CHO-K1 GR-EFC translocation, beta-gal luminescence, 2 h
Summary of the method: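 CHO-K1 cells expressing nuclear EA and GR-ED fragments of b-gal; compounds titrated up to 46 uM final, 2 h at 37 C. GR nuclear translocation read as complemented b-gal luminescence after 1 h RT detection.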

[8] = target: Mitogen-activated protein kinase 10 (Mus musculus) (UniProt Q61831); experiment: JNK3 AlphaScreen Assay (AID 530); details: JNK3 lysate, c-Jun phosphorylation; series mostly up to 11.4 µM;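 also: kinase came from lysate of stimulated human HepG2 cells; signal reports phosphorylation of biotinylated GST-cJun 1-79 at Ser73 with 10 µM ATP; % is scaled to controls: 0 for no effect and ±100 for the full control effect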
Summary of the method: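 Activity was read by AlphaScreen after JNK3-containing HepG2 lysate (cytokine pre-activated) phosphorylated biotinylated GST-cJun with 10 uM ATP at room temperature. Phospho-Ser73 cJun antibody with Protein-A acceptor beads provided detection.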

[9] = target: 3',5'-cyclic-AMP phosphodiesterase 4B (Homo sapiens) (UniProt Q07343); experiment: qHTS Assay for Inhibitors of PDE-IV (AID 607; active = well fitted activation curve with a large enough effect in the main read-out, with a control signal flat, not every such curve was filed as active; also: % of control where 0% means no effect); details: HEK293 ACTOne CNG channel cells, membrane potential fluorescence; series mostly up to 22.9 µM
Summary of the method: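 Cell-based read-out of cAMP via a modified cyclic nucleotide-gated channel and membrane potential dye (535/590 nm) in HEK293 cells expressing PDE4 endogenously. Compounds tested up to 22.9 uM final; 100 uM RO 20-1724 reference.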

Sequence of Glucocorticoid receptor (Homo sapiens) (P04150 whole entry, looked up, the tested form may be a part): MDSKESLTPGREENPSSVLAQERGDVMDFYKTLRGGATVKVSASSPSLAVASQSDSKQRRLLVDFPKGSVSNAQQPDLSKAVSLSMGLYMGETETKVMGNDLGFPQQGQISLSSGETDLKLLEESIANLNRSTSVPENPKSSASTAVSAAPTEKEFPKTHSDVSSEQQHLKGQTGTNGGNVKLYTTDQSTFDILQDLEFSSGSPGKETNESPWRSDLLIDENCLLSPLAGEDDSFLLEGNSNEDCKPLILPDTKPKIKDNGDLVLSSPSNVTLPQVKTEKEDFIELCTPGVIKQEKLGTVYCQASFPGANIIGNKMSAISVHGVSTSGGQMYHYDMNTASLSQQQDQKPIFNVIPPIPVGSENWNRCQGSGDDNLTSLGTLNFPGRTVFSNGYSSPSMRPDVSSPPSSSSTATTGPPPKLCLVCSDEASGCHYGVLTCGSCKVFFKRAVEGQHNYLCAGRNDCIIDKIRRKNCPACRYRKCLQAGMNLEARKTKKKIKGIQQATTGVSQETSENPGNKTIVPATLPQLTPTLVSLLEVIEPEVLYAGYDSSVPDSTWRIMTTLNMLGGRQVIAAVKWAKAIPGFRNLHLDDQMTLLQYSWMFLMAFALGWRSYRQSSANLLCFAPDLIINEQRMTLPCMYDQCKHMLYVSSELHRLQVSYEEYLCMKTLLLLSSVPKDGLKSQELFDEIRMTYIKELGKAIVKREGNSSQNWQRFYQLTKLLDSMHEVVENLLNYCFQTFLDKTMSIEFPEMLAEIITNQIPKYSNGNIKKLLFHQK
Sequence of 3',5'-cyclic-AMP phosphodiesterase 4B (Homo sapiens) (Q07343 whole entry, looked up): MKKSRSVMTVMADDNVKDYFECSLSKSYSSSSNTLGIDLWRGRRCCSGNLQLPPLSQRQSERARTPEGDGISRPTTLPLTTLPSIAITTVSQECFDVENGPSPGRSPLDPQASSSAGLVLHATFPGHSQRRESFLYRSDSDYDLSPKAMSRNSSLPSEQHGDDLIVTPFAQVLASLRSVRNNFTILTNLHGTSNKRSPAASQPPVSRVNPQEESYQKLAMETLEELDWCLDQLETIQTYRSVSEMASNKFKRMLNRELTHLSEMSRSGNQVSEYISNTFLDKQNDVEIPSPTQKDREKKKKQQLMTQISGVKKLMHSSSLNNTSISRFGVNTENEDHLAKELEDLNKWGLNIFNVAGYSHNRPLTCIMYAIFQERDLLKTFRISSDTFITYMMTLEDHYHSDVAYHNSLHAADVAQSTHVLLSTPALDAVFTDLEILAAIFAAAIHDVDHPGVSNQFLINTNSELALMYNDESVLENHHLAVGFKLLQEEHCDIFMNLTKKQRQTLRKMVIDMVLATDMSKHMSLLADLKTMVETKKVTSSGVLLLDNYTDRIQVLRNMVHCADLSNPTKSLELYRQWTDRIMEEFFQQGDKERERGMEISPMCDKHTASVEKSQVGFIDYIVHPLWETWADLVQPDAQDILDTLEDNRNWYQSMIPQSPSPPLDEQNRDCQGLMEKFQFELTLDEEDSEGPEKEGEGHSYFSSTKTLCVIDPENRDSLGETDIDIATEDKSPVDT
Sequence of Lysosomal acid glucosylceramidase (Homo sapiens) (P04062 whole entry, looked up): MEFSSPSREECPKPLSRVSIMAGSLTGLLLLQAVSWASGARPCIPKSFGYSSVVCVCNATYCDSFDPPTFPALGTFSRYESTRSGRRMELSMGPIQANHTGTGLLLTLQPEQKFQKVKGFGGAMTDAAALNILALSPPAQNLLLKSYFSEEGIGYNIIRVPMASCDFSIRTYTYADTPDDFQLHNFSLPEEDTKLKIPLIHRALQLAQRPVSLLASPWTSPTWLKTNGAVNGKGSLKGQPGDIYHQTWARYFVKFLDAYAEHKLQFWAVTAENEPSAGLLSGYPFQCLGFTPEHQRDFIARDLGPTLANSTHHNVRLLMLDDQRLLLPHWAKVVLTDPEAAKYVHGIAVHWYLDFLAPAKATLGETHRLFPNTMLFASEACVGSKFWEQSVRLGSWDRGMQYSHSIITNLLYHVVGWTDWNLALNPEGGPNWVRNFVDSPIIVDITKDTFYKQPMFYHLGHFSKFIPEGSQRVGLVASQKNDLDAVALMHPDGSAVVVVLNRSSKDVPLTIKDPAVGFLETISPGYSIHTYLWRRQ
Sequence of Cytochrome P450 1A2 (Homo sapiens) (P05177 whole entry, looked up): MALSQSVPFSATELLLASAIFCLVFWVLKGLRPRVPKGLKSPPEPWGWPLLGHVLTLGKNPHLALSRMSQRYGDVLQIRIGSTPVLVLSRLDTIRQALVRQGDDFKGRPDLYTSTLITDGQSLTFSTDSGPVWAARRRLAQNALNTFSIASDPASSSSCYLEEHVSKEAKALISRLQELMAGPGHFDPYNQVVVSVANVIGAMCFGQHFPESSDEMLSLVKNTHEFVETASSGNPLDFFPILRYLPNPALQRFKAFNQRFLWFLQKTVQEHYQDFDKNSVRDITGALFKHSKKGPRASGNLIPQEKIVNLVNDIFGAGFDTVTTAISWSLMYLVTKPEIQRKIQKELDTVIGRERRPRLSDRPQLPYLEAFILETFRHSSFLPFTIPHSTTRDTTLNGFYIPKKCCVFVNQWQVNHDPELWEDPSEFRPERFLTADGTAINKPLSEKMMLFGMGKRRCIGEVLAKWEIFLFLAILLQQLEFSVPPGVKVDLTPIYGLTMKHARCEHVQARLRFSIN

Row | SMILES | Potency [1] | activity change, negative = inhibition [2] | activity change, negative = inhibition [3] | activity change, negative = inhibition [4] | activity, negative = inhibition [5] | Potency [6] | Potency [7] | Potency [8] | Potency [9] | Potency [3]
1 | O=C(O)COc1c(Cl)cc(Cl)c2cccnc12 | > 11.4 µM | 6.1% | -1.3% [at 2.29 µM] | 1.63% | -0.716% | > 46 µM | > 9.22 µM | inactive | inactive | 
2 | O=C(O)c1ccccc1CN1CCC[C@@H](C(=O)O)C1 | > 11.4 µM | -3.95% |  | 12.7% | 8.09% | > 46 µM | > 9.22 µM | inactive | inactive | inactive
3 | O=S(O)O.O=S(O)O.[Co].[NH2-].[NH2-].[NH2-].[NH2-] | > 11.4 µM | -7.83% |  | 15.9% | 26% | > 46 µM | > 9.22 µM | inactive | inactive | inactive
4 | Oc1ccc2ccccc2c1C=NCc1c(O)ccc2ccccc12 | > 11.4 µM | -5.07% |  | 12.6% | -21.2% | > 46 µM | > 9.22 µM | inactive | inactive | 1.58 µM (active)
5 | Cn1c(=O)c2[nH]c(CS(=O)(=O)Cc3nc4c([nH]3)c(=O)n(C)c(=O)n4C)nc2n(C)c1=O | > 11.4 µM | -5.52% | -21.1% [at 2.29 µM] | -4.99% | -2.96% | > 46 µM | > 9.22 µM | inactive | inactive | 
6 | O=C(O)CSCCc1ccccc1 | > 11.4 µM | 6.88% |  | -11.5% | 16.8% | > 46 µM | > 9.22 µM | inactive | inactive | inactive
7 | O=C1c2ccccc2C(=O)N1C[C@]1(C(=O)O)NCCS1(=O)=O | > 11.4 µM | -0.765% | -5.5% [at 2.29 µM] | 7.39% | -1.43% | > 46 µM | > 9.22 µM | inactive | inactive | 
8 | O=[N+]([O-])/C=C\c1cc2ccccc2[nH]1 | > 11.4 µM | -11.8% |  | 12.4% | 23.3% | > 46 µM | > 9.22 µM | inactive | inactive | 1.26 µM (active)
9 | C[N+](C)(C)[C@H](Cc1c[nH]c(=S)[nH]1)C(=O)O | > 11.4 µM | 4.67% |  | -2.8% | 9.57% | > 46 µM | > 9.22 µM | inactive | inactive | inactive
10 | O=C(O)CNCCc1ccccc1 | > 11.4 µM | 7.75% |  | -3.02% | 4.05% | > 46 µM | > 9.22 µM | inactive | inactive | inactive
11 | c1ccc(CCc2cccnc2)nc1 | > 11.4 µM | 12.9% |  | 14.1% | 0.19% | > 46 µM | > 9.22 µM | inactive | inactive | 0.398 µM (active)
12 | NCC(=O)N[C@H](CO)C(=O)O (HELM PEPTIDE1{G.[dS]}$$$$V2.0) | > 11.4 µM | 12.3% |  | -7.28% | 10.1% | > 46 µM | > 9.22 µM | inactive | inactive | inactive
13 | O=C1C=C(Nc2nc(C(=O)O)cc(=O)[nH]2)c2ccccc2C1=O | > 11.4 µM | -3.21% | -15.8% [at 2.29 µM] | 7.2% | 1.38% | > 46 µM | > 9.22 µM | inactive | inactive | 
14 | C[N+](C)(C)c1ccc([C@H](N)C(=O)O)cc1 | > 11.4 µM | -0.163% |  | -21.6% | 0.0481% | > 46 µM | > 9.22 µM | inactive | inactive | inactive
15 | Cc1nc2ccccc2nc1-c1ccc(N=[N+]([O-])c2ccc(-c3nc4ccccc4nc3C)cc2)cc1 | > 11.4 µM | 6.31% |  | -3.33% | -5.62% | > 46 µM | > 9.22 µM | inactive | inactive | 6.31 µM (active)
16 | O=C(O)c1ccc(NS(=O)(=O)Cc2ccccc2)cc1 | > 11.4 µM | 6.38% |  | -0.542% | -0.621% | > 46 µM | > 9.22 µM | inactive | inactive | inactive

Row | SMILES | Potency [1] | activity change, negative = inhibition [2] | activity change, negative = inhibition [3] | activity change, negative = inhibition [4] | activity, negative = inhibition [5] | Potency [6] | Potency [7] | Potency [8] | Potency [9] | Potency [3]
17 | O=C(O)[C@H](Cc1cc(I)c(O)c(I)c1)C1CCCCC1 | > 11.4 µM | -29.2% | -8.8% [at 2.29 µM] | 1.46% | -16% | > 46 µM | > 9.22 µM | inactive | inactive | 
18 | O=C(O)C[C@H](Cc1ccccc1Cl)C(=O)O | > 11.4 µM | -0.0824% |  | -7.65% | 13.9% | > 46 µM | > 9.22 µM | inactive | inactive | inactive
19 | c1cc(NNc2cccc(-c3nn[nH]n3)c2)cc(-c2nn[nH]n2)c1 | > 11.4 µM | 5.72% | -15.5% [at 2.29 µM] | 2.46% | 2.5% | > 46 µM | > 9.22 µM | inactive | inactive | 
20 | CC(=O)Nc1ccc(S(=O)(=O)N=S(C)C)cc1 | > 11.4 µM | 4.76% | -15.9% [at 2.29 µM] | 3.98% | -3.32% | > 46 µM | > 9.22 µM | inactive | inactive | 
21 | COc1ccc(CSC2=C(C#N)C(=O)NC3(CCCCC3)S2)cc1 | > 11.4 µM | 4.52% | -5.8% [at 2.29 µM] | 7.32% | 1.46% | > 46 µM | > 9.22 µM | inactive | inactive | 
22 | CN(CC(=O)O)CC(=O)O | > 11.4 µM | -6.97% | -5.9% [at 2.29 µM] | 11.1% | 2.4% | > 46 µM | > 9.22 µM | inactive | inactive | 
23 | Nc1nc2c(ncn2[C@@H]2C=C[C@@H](CO)C2)c(=O)[nH]1 | > 11.4 µM | 2.92% |  | 10.3% | 5.37% | > 46 µM | > 9.22 µM | inactive | inactive | inactive
24 | CC1=CC(=O)CC(C)(C)[C@]1(O)/C=C\C(C)=C\C(=O)O | > 11.4 µM | 2.59% |  | -29.1% | 2.83% | > 46 µM | > 9.22 µM | inactive | inactive | inactive
25 | O=C(O)c1cccc(C(=O)O)c1S(=O)Cc1ccccc1 (centres undefined) | > 11.4 µM | 5.26% |  | 7.39% | 6.2% | > 46 µM | > 9.22 µM | inactive | inactive | inactive
26 | c1ccc2cc(-c3cc(-c4cc(-c5ccc6ccccc6c5)on4)no3)ccc2c1 | > 11.4 µM | 2.52% |  | 1.2% | 1.33% | > 46 µM | > 9.22 µM | inactive | inactive | 1.58 µM (active)
27 | Nc1nc(-c2cc(-c3cccc4ccccc34)nc(N)n2)cc(-c2cccc3ccccc23)n1 | > 11.4 µM | -7.45% | -4.4% [at 2.29 µM] | 3.93% | -4.92% | > 46 µM | > 9.22 µM | inactive | inactive | 
28 | NS(=O)(=O)c1cc(C(=O)O)c(O)c2ccccc12 | > 11.4 µM | 15.8% |  | 12.4% | 10.7% | > 46 µM | > 9.22 µM | inactive | inactive | inactive
29 | CC(C)NCC[C@@H](O)c1cc2ccccc2o1 | > 11.4 µM | -15% | -2.1% [at 2.29 µM] | -2.7% | 9.58% | > 46 µM | > 9.22 µM | inactive | inactive | 
30 | O=C(O)CCSc1ncnc2nc[nH]c12 | > 11.4 µM | 15.6% |  | 1.77% | 0.335% | > 46 µM | > 9.22 µM | inactive | inactive | inactive
31 | NCC(=O)Nc1ccccc1 | > 11.4 µM | 4.23% |  | 1.46% | 4.18% | > 46 µM | > 9.22 µM | inactive | inactive | 2.51 µM (active)

Reference: PubChem BioAssay (NCATS)
